Measurements: ChEMBL document CHEMBL4513141, “CO-ADD screening of NIH (USA) - Clinical Collection” (2021)
Measured potencies and affinities stand elsewhere. Square brackets hold non-standard residues; d marks the D form. Peptide text beside a SMILES is read from it. pGlu = O=C1CC[C@@H](C(=O)O)N1; Thz = O=C(O)[C@@H]1CSCN1

Experiments:
[1] = test system: Klebsiella pneumoniae; conditions: Concentration 20 uM; ASSAY_TEST Inhibition of Bacterial Growth; detection method Absorption (OD600); MEDIA CAMHB; plate type 384well; NBS; CORNING #3640; time 18 hr
[2] = test system: Candida albicans; conditions: 20 µM
[3] = test system: Cryptococcus neoformans; conditions: Concentration 20 uM; ASSAY_TEST Inhibition of Fungal Growth; detection method Resazurin; Absorption (OD600-OD570); plate type 384well; NBS; CORNING #3640

Row | SMILES | Inhibition [1] [%] | Inhibition [2] [%] | Inhibition [3] [%]
1 | CNC(=C[N+](=O)[O-])NCCSCc1csc(CN(C)C)n1 [NIZATIDINE] | 14.45 | 0.73 | -0.19
2 | CC(=O)CCCCn1cnc2c1c(=O)n(C)c(=O)n2C [LOMIFYLLINE] | 10.43 | 2.63 | -0.96
3 | Cn1cnc([N+](=O)[O-])c1Sc1ncnc2[nH]cnc12 [AZATHIOPRINE] | 13.95 | 4.62 | -6.38
4 | COc1ccc2[nH]c([S+]([O-])Cc3ncc(C)c(OC)c3C)nc2c1 (configuration not stated) [OMEPRAZOLE] | 7.63 | 27 | -26.65
5 | CCC1=C(C)CN(C(=O)NCCc2ccc(S(=O)(=O)NC(=O)N[C@H]3CC[C@H](C)CC3)cc2)C1=O [GLIMEPIRIDE] | 11.97 | 1.98 | -2.89
6 | CCOC(=O)N1CCC(=C2c3ccc(Cl)cc3CCc3cccnc32)CC1 [LORATADINE] | 12.62 | 2.41 | -7.17
7 | COc1cc(C[C@@H](CO)[C@H](CO)Cc2ccc(O)c(OC)c2)ccc1O [(+)-SECOISOLARICIRESINOL] | 5.83 | 4.22 | 1.62
8 | CC[C@H](C)C(=O)O[C@H]1CCC=C2C=C[C@H](C)[C@H](CC[C@@H]3C[C@@H](O)CC(=O)O3)[C@H]21 [MEVASTATIN] | 5.3 | 24.7 | -2.39
9 | O=C1CC[C@@H](C(=O)N2CSC[C@H]2C(=O)O)N1 [PIDOTIMOD] ([pGlu]-[Thz]-OH) | 9.73 | 0.05 | -3.45
